# Compound activity deposited in PubChem by National Center for Advancing Translational Sciences (NCATS).
# Compounds with a hit are over-represented: about 8% of the library has one in this group of screens.
# HCV inh: inhibitors of hepatitis C virus infection; AID 651820; Potency, µM (doses to about 41.8 µM), for inactives: at the top dose activity change, negative = inhibition, hits mostly inhibitors; Huh7.5.1 HCVcc-Cre infection, luciferase reporter, 44 h; 3.4% of 340,000 active; active means well fitted inhibition curve with a large enough effect; inconclusive means small, poorly fitted or top-dose-only effect, or another doubt; inactive means no such curve, though single readings can be large or run the other way; further: potency means the concentration at half of the fitted maximal effect; on the % scale 0 is the no-effect control and ±100 the full control effect
#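 Seed cells (1,000/well) for 4 h; treat with compound and infect with HCVcc-Cre, moi about 0.5. Incubate 44 h, then detect luciferase activity.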
# MARV entry inh: blocks Marburg virus binding to or entry into cells | AID 540276 | Marburg virus pseudotyped entry inhibition, cell reporter | Potency, µM (doses to about 37.8 µM), for the others: top-dose activity change, negative = inhibition, usual class: inhibitors | 1.8% of 300,000 active; calls by dose curve; tested in HEK293 cells; further: potency means the concentration at half of the fitted maximal effect; on the % scale 0 is the no-effect control and ±100 the full control effect
# SARS PLP yeast: inhibitors of SARS-CoV papain-like protease in yeast | S. cerevisiae expressing SARS-CoV PLpro, growth rescue | Potency, µM (doses to about 32.9 µM), for inactives: top-dose activity, positive = growth rescue, usual class: activators | 0.19% of 330,000 active; calls by dose curve; further: potency means the concentration at half of the fitted maximal effect; 0% is about no effect; nearly all actives have a fitted effect of over 55% in size
# HCMV antiviral: inhibitors of human cytomegalovirus; HFF cells, HCMV-luciferase reporter, 72 h; stronger effect = lower value; activity change, negative = inhibition, % at 57.5 µM; 4.5% of 410,000 active; in the data active means activity change below about -60%; inconclusive means no clear call, values can overlap the other calls; inactive means above about -39%; further: on the % scale 0 is the no-effect control and ±100 the full control effect
#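 Human foreskin fibroblasts infected with luciferase-reporter HCMV at MOI 1 PFU/cell, compounds at two doses. Luciferase measured 72 h post infection; normalized to buffer-only basal and Salinomycin (10uM) controls.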
# LASV entry inh: blocks Lassa virus binding to or entry into cells; Lassa virus pseudotype entry inhibition, cell reporter; Potency, µM (titrated, usually from 37.9 µM), without a hit: top-dose activity change, negative = inhibition, usual class: inhibitors; 1.2% of 300,000 active; calls by dose curve; tested in HEK293 cells; further: potency means the concentration at half of the fitted maximal effect; on the % scale 0 is the no-effect control and ±100 the full control effect; nearly all actives have a fitted effect of over 50% in size
# FMDV antiviral: foot and mouth disease virus antiviral activity. FMDV antiviral cell-based qHTS. Potency, µM (highest dose often 57.9 µM), without a hit: at the highest dose activity change, negative = inhibition, hits mostly inhibitors. 1.2% of 410,000 active. AID 1159524; calls by dose curve; tested in HEK293T cells; further: read-out not given here; potency means the concentration at half of the fitted maximal effect; on the % scale 0 is the no-effect control and ±100 the full control effect; nearly all actives have a fitted effect of over 45% in size
# Numbers without * were called inactive; u = inconclusive; x = not tested or not shown; + = active, no number; ! = a repeat was not active; [ ] = remark or other dose.
SMILES,HCV inh,MARV entry inh,SARS PLP yeast,HCMV antiviral,LASV entry inh,FMDV antiviral
NS(=O)(=O)c1ccc(CCNc2nc3c(-c4cccc(F)c4)nnn3c3ccc(Cl)cc23)cc1,x,u,x,-102*,u,9%
CN(CC(=O)Nc1ccccc1Cl)C(=O)c1cccc(S(=O)(=O)N2CCN(c3ccccc3)CC2)c1,u,u,x,-77*,u,u
COc1ccc2cc(C#CC3=CC(=O)C[C@H](c4ccc(F)cc4)C3)ccc2c1,x,x,x,-31,x,-8%
CCC(C(=O)NN1C(=O)c2ccccc2C1=O)c1ccccc1 (stereo not given),12%,25%[46.1 µM],3%,-5,9%,-7%
Cc1onc(-c2ccccc2Cl)c1C(=O)Nc1ccccc1C(N)=O,-29%,-19%,-1%,-35,-5%,11µM*
O=C(Nc1ccccc1)N1CCN(C(=O)c2nsc3ccccc23)CC1,x,x,x,+,7%[46.1 µM],0%
CC1(C)NC(C)(C)/C(=C\c2cccs2)C(=O)C1=O,-16%,13µM*,-3%,-26,26%,-15%
COc1ccc(-n2ncc3c(N4CCN(c5cccc(C)c5)C(C)C4)ncnc32)cc1 (stereo not given),x,x,x,-66*,u,20µM*
Cc1nc(-c2cccc(NC(=O)Nc3ccc([N+](=O)[O-])cc3)c2)no1,x,x,x,-99*,u,14µM*
O=C(Nc1ccc(N2CCOCC2)cc1)Nc1ccc2nc(-c3ccco3)c(-c3ccco3)nc2c1,6.3µM*,u,2%,-60*,-28%,0%
O=C(CCN1C(=O)/C(=C/c2ccccc2Cl)SC1=S)N1CCOCC1,5.6µM*,u,4%,-38,u,-6%
O=C(Nc1ccc2c(c1)OCCO2)C1CCCN1C(=O)Nc1ccc(F)cc1 (stereo not given),2%,-10%[46.1 µM],4%,-1,-5%[46.1 µM],-4%
N#CC(C#N)=C(N)/C(C#N)=C/c1ccc2[nH]ccc2c1,x,x,x,x,x,5%[97.4 µM]
O=C(COC(=O)c1ccc(S(=O)(=O)NCc2ccco2)cc1)Nc1ccccc1OC(F)F,11µM*!,2%,5%,60,23%,17%
CCOC(=O)COc1ccc(/C=C(\C#N)c2nc3ccc(C)cc3[nH]2)cc1OC,x,0%[46.1 µM],x,-105*,-3%[46.1 µM],-14%
Cc1ccc(N(CC(=O)NCCc2ccc(Cl)cc2)S(=O)(=O)N(C)C)cc1,x,u,x,11,-9%[46.1 µM],0%
COc1ccccc1NC(=O)COc1coc(CN2CCN(c3ccccc3)CC2)cc1=O,-15%,-29%,-1%,-34,u,u
CCc1c(C(=O)Nc2ccccc2C(N)=O)csc1C,-7%,x,-8%,66,x,20%
CC(=O)OCCOc1nc(NC(C)C)nc(NC(C)C)n1,15%,4%,-9%,37,-14%,-3%
COc1ccc(C(=O)Nc2cccc(C)n2)cc1S(=O)(=O)N1CCCc2ccccc21,2.5µM*,u,x,-72*,u,-27%
O=C(NCc1nnc2n1CCN(C(=O)c1cccc(Cl)c1)CC2)C1CC1,x,x,x,x,x,-2%
Cc1ccc(C)c(CSc2nnc3[nH]c(=O)cc(-c4ccccc4)n23)c1,x,x,x,u,19%[46.1 µM],u
CN1C(=O)c2c(sc3c2CC(C)(C)SC3)N2CCN=C12,11µM*,-10%,0%,-5,-6%,u
COc1ccc(CN2CCN(C(=O)Cn3ncn4cccc4c3=O)CC2)c(OC)c1OC,u,x,-1%,-64*,x,u
COC(=O)C1=C(C(=O)OC)[C@@H]2N(C)c3ccccc3[C@@]23C[C@@H](CO)N(C(=O)NC2CCCCC2)C3=N1,x,-2%[14.2 µM],x,x,x,x
SMILES,HCV inh,MARV entry inh,SARS PLP yeast,HCMV antiviral,LASV entry inh,FMDV antiviral
CS(=O)(=O)c1ccc2nc(NC(=O)c3ccc(Cn4cc(Br)cn4)o3)sc2c1,2%,4%,-7%,48,8%,-3%
CC(Oc1ccccc1)C(=O)Nc1ccc(C(=O)OCc2cc(=O)n3nc(C4CC4)sc3n2)cc1 (stereo not given),x,x,x,u,u,28µM*
O=C(CSc1nnc(COc2ccc(Cl)cc2)o1)N1CCCC1,-19%,u,2%,17,u,4%
O=C(CN1C(=O)c2ccccc2S1(=O)=O)c1ccc(Cl)cc1Cl,18%,0.28µM*,x,-91*,0.56µM*,2µM*
CCOC(=O)c1cnc(N)nc1-c1ccccc1,18%,-4%,x,-10,13%,-25%
NC(=O)N1CCC2=C1CCCC2,x,5%[46.1 µM],x,x,x,x
CC(C)[C@H](NC(=O)c1ccccc1)C(=O)OCC(=O)c1ccc2c(c1)NC(=O)CO2,2%,3%,u,30,u,-22%
CN(CC(=O)Nc1ccccc1Cl)C(=O)c1cccc(S(=O)(=O)N2CCN(c3ccc(F)cc3)CC2)c1,5.6µM*,x,-9%,-80*,x,-16%
O=C(COc1ccccc1F)Nc1ccc(Cl)c(-c2nc3ccccc3[nH]2)c1,x,-21%[46.1 µM],x,-36,-24%[46.1 µM],-4%
CC(=NNC(=O)c1ccncc1)c1ccc2ccccc2c1O,u,7.9µM*,x,-77*,5µM*,-2%
N#CC1=C2N=C(N)c3ccccc3N2C2=C(C(=O)CCC2)C1c1ccc(F)cc1 (stereo not given),13µM*,x,1%,-18,x,-10%
COC(=O)CC(Oc1c(C)n(C)c2ccccc2c1=O)c1ccccc1 (stereo not given),x,-5%[14.2 µM],x,x,x,x
Cc1nn(C)c2c1c(-c1ccccc1)cc(=O)n2Cc1c(F)cccc1Cl,x,x,x,-2,24%[46.1 µM],-9%
CC(=NNC(=O)c1ccccc1N)c1ccccc1O,x,x,x,x,x,-13%
COc1cccc(CNc2nc3ccccc3c3nc(-c4cccc(C)c4)nn23)c1,x,u,x,88,x,30%
Cc1ccc(NC(=O)c2cccc(S(=O)(=O)N3CCN(c4ccc(F)cc4)CC3)c2)nc1,u,u,-3%,-77*,u,u
COCc1ccc(CN2CCCC(C(=O)Nc3ccccc3-c3ccc(OC)cc3)C2)o1 (stereo not given),-20%,x,-2%,4,x,22%
CC(C)(C)OC(=O)[C@H](Cc1ccccc1)NC(=O)c1nc[nH]c1C(=O)NCC(=O)OCc1ccccc1,5%,x,4%,-61*,x,-10%
O=C(N/N=C/c1cccs1)c1cc(C2CC2)nc2ccccc12,u,u,-20%,-22,-26%,-9%
CCC(C)NC(=O)CSc1nc2c(sc3ccccc32)c(=O)n1Cc1ccccc1Cl (stereo not given),x,x,x,8,6%[46.1 µM],7%
COC(=O)[C@@]1(Cc2ccc(OC)cc2)[C@H]2c3cc(C(=O)N(C)C)n(Cc4ccc(OC(F)(F)F)cc4)c3C[C@H]2CN1C(=O)c1ccccc1,u,9.2µM*,0%,x,u,-29%
Cn1cccc1/C=C1\Cc2ccccc2C1=O,u,x,-3%,101,x,56%
CCOc1ccccc1N1CCN(C(=O)c2ccccc2)CC1,7%,0%,-3%,-19,11%,-12%
